Assay [1] can be described thus: AP1 Signaling Pathway (AID 357; active = well fitted curve in either direction with a large enough effect, not every such curve was filed as active; note: % is set by controls: 0 for no effect and ±100 for the full control effect). The settings on record: ME-180 AP-1-bla reporter, EGF-induced, beta-lactamase ratio, 5 h; at 17.2 µM (top of the series) unless noted. The method in brief: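 AP-1-bla ME-180 cells with beta-lactamase reporter under AP-1 response element, stimulated with EC50 EGF; compounds titrated, 5 hours at 37 degrees Celsius. CCF4 read at 460/530 nm ratio; positive and negative modulators judged by AC50.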

A short description of assay [2]: Cell Viability - Jurkat (AID 426;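 active = dose-dependent loss of cell ATP signal giving a full or clear fitted curve, ranked by lower potency value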;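 note: potency is the fitted concentration of half-maximal effect; cells exposed to compound for 40 hours at 37 °C before ATP read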). The settings on record: qHTS. The method in brief:
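Luminescent ATP read-out (CellTiter-Glo, 20 min at room temperature) after 40 hr compound exposure at 37 °C of Jurkat E6-1 cells, 5000/well. Decreased ATP taken as cytotoxicity; AC50 from standard Hill equation.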
For orientation: qHTS replaces the single test concentration by a dilution series.

A short description of assay [3]: Cell Viability - Hek293 (AID 427;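 active = compounds whose dose-response curve shows a full or clear partial loss of cell viability, called from curve shape rather than a numeric limit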;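 note: potency is the fitted concentration of half-maximal effect; cells exposed to compound for 40 hours at 37 °C before reading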). The settings on record: qHTS. Put shortly:
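Luminescent ATP content (CellTiter-Glo, 20 min at room temperature) was measured after a 40 hr, 37 °C compound exposure of HEK293 cells. AC50 values came from Hill-equation fits of qHTS concentration-response data normalized to DMSO and 100 uM tamoxifen.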

Assay [4] in a line: Cell Viability - SK-N-SH (AID 435; calls by dose curve; note: potency is the fitted concentration of half-maximal effect). The settings on record: SK-N-SH neuroblastoma cell viability qHTS. Put shortly:
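Cells seeded at 1500 per well and incubated 5 hr at 37 °C. Compound added, then 40 hr at 37 °C. CellTiter-Glo added, 20 min at room temperature, luminescence read.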

The nature of assay [5]: NFAT Signaling Pathway (AID 444; active = well fitted curve in either direction with a large enough effect, not every such curve was filed as active;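 note: carbachol stimulus at about its EC50 of 1 µM final; % is set by controls: 0 for no effect and ±100 for the full control effect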). The settings on record: Jurkat NFAT-bla M1, carbachol, beta-lactamase ratio, 5 h; at 17.2 µM (top of the series) unless noted. Put shortly: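 Read-out: CCF4 FRET ratio (460 nm/530 nm) after 1 h RT dye loading, used for %activity and AC50 from titration series. Cells: Jurkat NFAT-β-lactamase/M1 line, treated with compound plus 1 uM carbachol for 5 h, 37 °C.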

Assay [6] can be described thus: Stat Signaling Pathway (AID 446; active = well fitted curve in either direction with a large enough effect, not every such curve was filed as active;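 note: ME-180 cervical cancer cells given 40 pM IL-6 alongside compound; SIE-controlled beta-lactamase reporter measured as 460/530 nm FRET emission ratio; % is set by controls: 0 for no effect and ±100 for the full control effect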). The settings on record: ME-180 (cervical carcinoma) SIE beta-lactamase reporter, IL-6 stimulated, 5 h; at 17.2 µM (top of the series) unless noted. Put shortly:
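FRET read-out (405 nm excitation, 460/530 nm emission) of a beta-lactamase reporter under a STAT-inducible element in ME-180 cervical carcinoma cells. Cells with compound receive 40 pM IL-6 for 5 h. Values are normalised to AC90 stimulation and AC90 JAK-inhibitor controls.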

The target in assay [7] is Glucocorticoid receptor (Homo sapiens) (UniProt P04150). Description: GR-GFP Redistribution (AID 450;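 active = compounds whose dose series gives a full or clear partial fitted curve of increased nuclear translocation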; note: potency is the fitted concentration of half-maximal effect). The settings on record: U2OS GR-GFP nuclear translocation, laser cytometry, 2 h.
Sequence of Glucocorticoid receptor (Homo sapiens) (P04150 whole entry, looked up): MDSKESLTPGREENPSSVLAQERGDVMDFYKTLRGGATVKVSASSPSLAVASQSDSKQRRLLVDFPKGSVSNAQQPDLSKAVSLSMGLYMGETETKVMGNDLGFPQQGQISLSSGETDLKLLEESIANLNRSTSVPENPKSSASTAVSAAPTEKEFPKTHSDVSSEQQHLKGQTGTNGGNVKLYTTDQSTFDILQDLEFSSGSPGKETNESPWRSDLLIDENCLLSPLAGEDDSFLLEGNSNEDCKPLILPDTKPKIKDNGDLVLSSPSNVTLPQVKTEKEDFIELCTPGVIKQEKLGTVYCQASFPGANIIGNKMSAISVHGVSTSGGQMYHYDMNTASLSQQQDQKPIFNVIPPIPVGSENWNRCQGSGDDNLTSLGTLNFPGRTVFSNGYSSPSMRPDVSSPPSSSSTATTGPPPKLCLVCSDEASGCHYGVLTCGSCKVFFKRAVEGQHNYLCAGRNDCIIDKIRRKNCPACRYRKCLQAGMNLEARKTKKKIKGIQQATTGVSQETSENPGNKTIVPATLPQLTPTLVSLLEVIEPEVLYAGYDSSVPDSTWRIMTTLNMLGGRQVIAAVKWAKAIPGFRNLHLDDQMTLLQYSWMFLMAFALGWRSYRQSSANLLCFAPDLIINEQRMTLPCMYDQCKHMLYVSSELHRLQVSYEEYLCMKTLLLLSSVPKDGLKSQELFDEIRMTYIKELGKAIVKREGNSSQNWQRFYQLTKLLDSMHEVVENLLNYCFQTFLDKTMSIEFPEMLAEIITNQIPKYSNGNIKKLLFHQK
For assay [8] the target is unchanged. The assay can be described thus: GR-EFC Redistribution (AID 451; calls by dose curve; note: potency is the fitted concentration of half-maximal effect). The settings on record: CHO-K1 GR-EFC translocation, beta-gal luminescence, 2 h. Put shortly:
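Translocation of GR-ED fusion to nuclear EA restores b-gal, read by luminescence after 1 h room-temperature detection. Engineered CHO-K1 biosensor cells, 1,000/well, exposed 2 h at 37 C to titrations up to 46 uM final.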

The target in assay [9] is Mitogen-activated protein kinase 10 (Mus musculus) (UniProt Q61831). Description: JNK3 AlphaScreen Assay (AID 530; active = well fitted curve in either direction with a large enough effect, not every such curve was filed as active;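 note: kinase came from lysate of stimulated human HepG2 cells; signal reports phosphorylation of biotinylated GST-cJun 1-79 at Ser73 with 10 µM ATP; % is set by controls: 0 for no effect and ±100 for the full control effect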). Put shortly:
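Kinase buffer: 20 mM Tris-HCl pH 7.6, 10 mM MgCl2, 1 mM DTT, 0.1 mM Na3VO4, 0.01% Tween-20; ATP 10 uM. Substrate biotin-GST-cJun(1-79), enzyme from activated HepG2 lysates. Detection by Ser73 phospho-antibody AlphaScreen.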
(Bead proximity is the source of the signal in Alpha formats.)

Assay [10] can be described thus: Cell Viability - N2a (AID 540).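 Note: plate controls were DMSO alone for no effect and tamoxifen control for full effect; nearly all actives have a fitted effect of over 45% in size.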 The settings on record: N2a mouse neuroblastoma cell viability; activity change, negative = cytotoxicity: at 92.2 µM (top of the series). Put shortly:
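N2a mouse neuroblastoma, 1500 cells/well, 5 hr settle; compound 40 hr, 37 °C; CellTiter-Glo 20 min RT; luminescence; Hill-fit AC50.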

Assay [11] in a line: Cell Viability - HUV-EC-C (AID 542). Note: % is set by controls: 0 for no effect and ±100 for the full control effect; nearly all actives have a fitted effect of over 35% in size. Put shortly:
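Luminescent ATP read-out (CellTiter-Glo, 20 min room temperature) after 40 hr compound treatment of HUV-EC-C cells at 37 °C. Concentration-response data fitted with the standard Hill equation to give AC50; tamoxifen and doxorubicin served as positive controls.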

A short description of assay [12]: Cell Viability - Renal Proximal Tubule (AID 545).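 Note: 0% = DMSO only and -100% = 100 µM tamoxifen; nearly all actives have a fitted effect of over 40% in size.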 Put shortly: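 Cytotoxicity is scored as a concentration-dependent drop in cellular ATP in primary rat renal proximal tubule cells exposed for 40 hr. AC50 derives from Hill modelling.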
Assay [13] is described as follows: Cell Viability - Mesenchymal (AID 546).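 Note: cells exposed to compound for 40 hours before reading; 0% = DMSO only and -100% = 100 µM tamoxifen.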 Put shortly:
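CellTiter-Glo luminescence (intracellular ATP, 20 min room temperature) after 40 hr compound exposure at 37 °C of 1000 glomerulus-derived human kidney mesenchymal cells/well; AC50 values obtained by fitting qHTS concentration-response data to the Hill equation.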

In assay [14] the target is 3',5'-cyclic-AMP phosphodiesterase 4B (Homo sapiens) (UniProt Q07343). The assay can be described thus: qHTS Assay for Inhibitors of PDE-IV (AID 607; active = well fitted activation curve with a large enough effect in the main read-out, with a control signal flat, not every such curve was filed as active; note: % of control where 0% means no effect). The method in brief:
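Cell-based read-out of cAMP via a modified cyclic nucleotide-gated channel and membrane potential dye (535/590 nm) in HEK293 cells expressing PDE4 endogenously. Compounds tested up to 22.9 uM final; 100 uM RO 20-1724 reference.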

Assay [15] in a line: Cellular Toxicity (caspase-3) HepG2 (AID 654).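 Note: cells exposed to compound for 16 hours before reading; 0% = DMSO alone and 100% = caspase signal from 100 µM tamoxifen.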 Put shortly: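 Luminescent Caspase-Glo 3/7 readout after 16 hr compound exposure of human hepatocellular carcinoma HepG2 cells at 37 °C; qHTS concentration-response, normalized DMSO = 0%, 100 uM tamoxifen = 100%; AC50 by standard Hill equation.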
Assay [16] is described as follows: Cellular Toxicity (caspase-3) Jurkat (AID 655).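 Note: cells exposed to compound for 16 h at 37 °C before reading.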 The method in brief: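 Caspase 3/7 activation is scored as increased luminescence in Jurkat cells cultured with compound for 16 hours in complete medium. AC50 values come from Hill fits of qHTS concentration-response data normalized to DMSO and 100 uM tamoxifen controls.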
A short description of assay [17]: Cell Viability - BJ (AID 421; calls by dose curve;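 note: potency is the fitted concentration of half-maximal effect; cells exposed to compound for 40 hours at 37 °C before readout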). The settings on record: BJ fibroblast viability, qHTS. The method in brief:
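Cytotoxicity as drop in intracellular ATP (CellTiter-Glo, 20 min RT) after 40 hr compound exposure of BJ fibroblasts at 37 °C. Titrations scaled between DMSO and 100 uM tamoxifen, Hill-fitted for AC50.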

Assay [18] in a line: Cell Viability - HepG2 (AID 433; calls by dose curve;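 note: potency is the fitted concentration of half-maximal effect; potency for ATP loss meaning cytotoxicity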). The settings on record: qHTS. Put shortly: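 Cytotoxicity is scored as loss of intracellular ATP in HepG2 cells exposed to compounds for 40 h. Concentration-response curves, normalized to DMSO and 100 uM tamoxifen, give AC50 values.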
Assay [19] is described as follows: Cell Viability - NIH 3T3 (AID 541).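 Note: plate controls were DMSO alone for no effect and tamoxifen positive control for full effect; nearly all actives have a fitted effect of over 25% in size.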 The settings on record: NIH 3T3 cell viability, qHTS; activity change, negative = cytotoxicity: at 92.2 µM (top of the series). Put shortly: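 qHTS format; 40 hr compound exposure, 37 °C; CellTiter-Glo luminescence (cellular ATP) read-out after 20 min at RT. Decrease in ATP = cytotoxicity; AC50 from standard Hill fit.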
The nature of assay [20]: Cell Viability - H-4-II-E (AID 543). Note: % is set by controls: 0 for no effect and ±100 for the full control effect; nearly all actives have a fitted effect of over 35% in size. The method in brief:
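qHTS, rat hepatoma H-4-II-E, 1500 cells/well; 40 hr compound exposure, 37 °C; CellTiter-Glo ATP luminescence after 20 min RT; AC50 by standard Hill fit.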

Experimental findings from PubChem BioAssay (NCATS) are described below.

Several values for one entry are separate records, joined by “and”; a condition that tells them apart may be missing. Identical values can stand only once. Unmarked numbers belong to inactive results. Results filed as inconclusive are left out. Activity calls are given as the source filed them. Unless noted, calls come from the whole dose curve; as a rule, active = well fitted curve in the direction sought with a large enough effect; inconclusive = small, poorly fitted or top-dose-only effect, or another doubt; inactive = no such curve, though single readings can be large; an effect the other way counts as inactive or inconclusive. A value given as a limit tells only on which side of the number the result lay.

Sequence of 3',5'-cyclic-AMP phosphodiesterase 4B (Homo sapiens) (Q07343 whole entry, looked up): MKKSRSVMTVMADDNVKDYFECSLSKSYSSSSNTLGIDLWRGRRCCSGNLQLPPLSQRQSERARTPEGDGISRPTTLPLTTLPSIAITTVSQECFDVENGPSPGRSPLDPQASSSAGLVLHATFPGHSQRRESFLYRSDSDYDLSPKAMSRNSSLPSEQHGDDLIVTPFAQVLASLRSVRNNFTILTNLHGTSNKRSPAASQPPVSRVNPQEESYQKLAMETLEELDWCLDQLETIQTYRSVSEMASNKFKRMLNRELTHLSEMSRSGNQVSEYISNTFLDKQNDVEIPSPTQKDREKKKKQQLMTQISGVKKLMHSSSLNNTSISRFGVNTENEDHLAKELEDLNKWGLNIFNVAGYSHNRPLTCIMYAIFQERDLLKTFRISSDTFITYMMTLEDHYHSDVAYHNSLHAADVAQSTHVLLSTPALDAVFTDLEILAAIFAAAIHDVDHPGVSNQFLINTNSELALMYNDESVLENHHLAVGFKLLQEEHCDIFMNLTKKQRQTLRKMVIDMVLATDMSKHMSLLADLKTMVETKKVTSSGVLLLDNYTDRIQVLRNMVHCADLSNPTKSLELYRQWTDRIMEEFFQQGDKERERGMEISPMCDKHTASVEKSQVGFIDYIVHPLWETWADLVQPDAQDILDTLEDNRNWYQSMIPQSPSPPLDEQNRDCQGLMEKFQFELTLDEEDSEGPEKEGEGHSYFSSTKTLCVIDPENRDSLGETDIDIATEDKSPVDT

Regarding `NC(N)=NC(N)=NCCc1ccccc1`, the activity change, negative = inhibition was 5.09% and 3.64% in [1]; -2.75% and 12.2% in assay [5]. The Potency in assay [2] is over 92 µM; in [3] it was over 92 µM; in assay [4], over 92 µM; in assay [7], over 20.6 µM; in assay [8], over 20.6 µM. Moreover, the activity, negative = inhibition in assay [6] is 9.3% and 14.4%. The Potency entry in assay [9], in assay [11], in [12], in [13] and in [15] was “inactive” each time. Moreover, the activity change, negative = cytotoxicity in assay [10] was -109% (active). Besides, the call in assay [14] and in [16] was inactive.
Consider `CC(C)(Sc1cc(C(C)(C)C)c(O)c(C(C)(C)C)c1)Sc1cc(C(C)(C)C)c(O)c(C(C)(C)C)c1`, for which the activity change, negative = inhibition in [1] was 1.37%; in [5] it was 10.7%. In addition, the activity, negative = inhibition in [6] was 5.26%. The Potency in assay [7] and in assay [8] was over 20.6 µM in each case. In addition, the Potency result in assay [9] was “inactive”. Further, the molecule was classed as inactive in assay [14].
`CCC(=O)O[C@]1(C(=O)CCl)[C@@H](C)C[C@H]2[C@@H]3CCC4=CC(=O)C=C[C@]4(C)[C@@]3(F)[C@@H](O)C[C@@]21C`: the figures for the activity change, negative = inhibition in assay [1] and in assay [5] were 3.85% and -24.5%, respectively. In addition, the activity, negative = inhibition in [6] was -5.77%. For the same molecule, the Potency in assay [7] was < 5.9e-06 µM (active).
In the case of `COc1cnc(NS(=O)(=O)c2ccc(N)cc2)nc1`, the activity change, negative = inhibition was -7.19% in assay [1] and -4.83% in assay [5]. Besides, the activity, negative = inhibition in assay [6] was -4.71%. Moreover, the Potency in [7] and in assay [8] was over 20.6 µM in each case. Besides, in assay [9], the Potency result is “inactive”. In assay [14], the molecule was called inactive.
Take `CC1=NN(c2ccccc2)C(=O)C1`: the activity change, negative = inhibition in assay [1] was -7.19%; in [5], 9.94%. The Potency in assay [17] was over 92 µM; in assay [2], over 92 µM; in assay [3], over 92 µM; in [18], over 92 µM; in assay [4] it was over 92 µM; in assay [7], > 46 µM and > 20.6 µM. For the same molecule, in assay [8], the Potency is over 46 µM. Further, the activity, negative = inhibition in assay [6] is -2.54%. Also, the Potency entry in assay [9], in [10], in assay [11], in assay [20], in assay [12] and in [13] was “inactive” throughout. Further, the Potency result in [15] is “inactive”. Moreover, in [19], the activity change, negative = cytotoxicity is -5.02%. The result in [14] and in assay [16] was inactive.
As to `Nc1ccc(S(=O)(=O)Nc2ccccn2)cc1`, the activity change, negative = inhibition is -6.81% and -4.21% in assay [1]; -3.78% and -28.1% in assay [5]. The activity, negative = inhibition in assay [6] was -7.68% and -0.177%. The Potency in [7] and in assay [8] was over 20.6 µM throughout. Besides, the Potency entry in [9] was “inactive”. Moreover, the outcome in assay [14] was inactive.
Take `O=C(N[C@H](CO)[C@H](O)c1ccc([N+](=O)[O-])cc1)C(Cl)Cl`: the Potency in [17], in [2], in assay [3], in assay [18] and in [4] was over 92 µM in each case. Further, the Potency result in assay [9], in assay [10], in [11], in assay [20], in assay [12] and in assay [13] was “inactive” in each case. Moreover, the Potency entry in assay [15] was “inactive”. Further, the activity change, negative = cytotoxicity in assay [19] is -14.2%. The call in [16] was inactive.
For the molecule `O=C(O)c1cc(=O)[nH]c(=O)[nH]1`, the Potency in assay [17], in [2], in assay [3], in assay [18] and in assay [4] was over 92 µM throughout. For the same molecule, the Potency result in assay [9], in assay [10], in assay [11], in assay [20], in assay [12] and in [13] was “inactive” each time. For the same molecule, in [15], the Potency entry was “inactive”. For the same molecule, the activity change, negative = cytotoxicity in assay [19] is -4.07%. The outcome in assay [16] was inactive.
Regarding `C[C@]12C=CC(=O)C=C1CC[C@@H]1[C@@H]2C(=O)C[C@@]2(C)[C@H]1CC[C@]2(O)C(=O)CO`, the Potency in assay [17], in assay [2], in assay [3], in assay [18] and in assay [4] was over 92 µM each time. For the same molecule, the Potency result in assay [9], in [10], in [11], in [20], in assay [12] and in [13] was “inactive” in each case. Besides, in [15], the Potency result is “inactive”. Also, the activity change, negative = cytotoxicity in [19] was -17%. In assay [16], the outcome was inactive.
As to `Cc1ccnc2c1NC(=O)c1cccnc1N2C1CC1`, the Potency in assay [17], in assay [2], in assay [3], in assay [18] and in [4] was over 92 µM throughout. For the same molecule, the Potency entry in [9], in assay [10], in [11], in assay [20], in [12] and in assay [13] was “inactive” in each case. Moreover, the Potency result in assay [15] was “inactive”. Also, the activity change, negative = cytotoxicity in assay [19] was -11%. In addition, in assay [16], the call was inactive.
